# High-throughput results (PubChem BioAssay)
# Compounds with a hit are over-represented: about 1.4% of the library has one in this group of screens.
# RN4220 kill = kills Staphylococcus aureus RN4220; S. aureus RN4220 growth, OD600, 16 h; inhibition, % (concentration not given with the values); 330,000 compounds, 0.33% hits; AID 1259311; in the data active = inhibition above about 85%;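 note: plate controls were untreated cells for no effect and reference antibiotic for full effect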
# Sa ugtP lethal = kills S. aureus RN4220 lacking UgtP; AID 1259309; growth inhibition, % (test concentration not listed); 330,000 compounds, 0.54% hits; S. aureus RN4220 ugtP deletion, OD600 growth, 16 h; in the data active = growth inhibition above about 68%;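 note: plate controls were untreated wells for no effect and antibiotic for full effect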
# Mtb hypoxia rep = reduces hypoxia-regulated biosensor signal in M. tuberculosis; 300,000 compounds, 0.1% hits; AID 1159583; M. tuberculosis hypoxia-regulated fluorescent reporter, fluorescence; fluorescence inhibition, % (concentration not given with the values); in the data active = fluorescence inhibition mostly above about 23%, no sharp cut-off; inactive = mostly below about 17%
# SSB-PriA inh = blocks PriA binding to SSB C-terminal tail | AlphaScreen SSBct-PriA binding, biotinylated peptide | inhibition, % at 33 µM | 430,000 compounds, 0.6% hits; in the data active = inhibition mostly above about 37%, no sharp cut-off; inactive = mostly below about 20%;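 note: plate controls were negative control peptide for no effect and reference peptide for full effect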
# CCHF vOTU inh = blocks the CCHF virus ovarian tumor domain protease | CCHFV vOTU protease, Pep-AMC fluorescence | inhibition, % at 11.5 µM | 370,000 compounds, 0.55% hits; in the data active = inhibition above about 30%; note: 0% = vehicle wells with enzyme and 100% = no enzyme wells
# * hit, by the source's call; . = no result shown; ! = repeats disagree.
SMILES,RN4220 kill,Sa ugtP lethal,Mtb hypoxia rep,SSB-PriA inh,CCHF vOTU inh
O=C(CSc1nc2ccccc2n1Cc1ccccc1)NN=Cc1ccccc1C(=O)O,3,-4,16,.,.
O=C1/C(=C/c2cccc(F)c2)Oc2c1ccc1c2CN(Cc2ccccn2)CO1,.,.,.,97*,.
Cc1c(Cl)c(C(F)F)nn1CC(=O)NC1C(=O)N2C(C(=O)O)=C(CSc3nnnn3C)CSC12 (centres undefined),100*,97*,.,6,4
Nc1nc(Nc2ccc(Cl)cc2)n[nH]1,-2,10,.,-3,1
O=C(NNC(=O)c1ccccn1)c1ccccn1,.,.,.,58*,.
O=C(COc1ccc(Cl)cc1Cl)Nc1ccc(S(=O)(=O)N2CCOCC2)cc1,.,.,.,60*,.
Cn1c(=O)c2ccc(C(=O)NC3CCCC3)cc2n2c(SCC(=O)Nc3cc(F)ccc3F)nnc12,.,.,.,-16,.
O=C(CSc1ccc(-c2ccccn2)nn1)Nc1ccccc1F,.,.,.,84*,.
O=c1/c(=C/c2ccc(F)cc2F)sc2nc3ccccc3n12,.,.,.,40*,.
O=S(=O)(Cc1ccccc1)NCc1cccnc1,6,11,-3,-17,-4
CCOC(=O)c1c(N)sc(C)c1-c1ccc(Cl)cc1,.,.,.,-11,.
O=[N+]([O-])c1ccc(N2CCCC2)cc1N1CCCCC1,.,.,.,97*,.
Cc1ccc(-c2nnc(SCC(=O)Nc3cc(C)ccc3C)n2N)cc1,.,.,.,-12,.
O=C1C(C=Nc2ccccc2O)=C(O)c2ccccc21,12,-10,7,-3,0
CCCN1CCCc2cc(CCNS(=O)(=O)c3cc(OC)ccc3OC)ccc21,.,.,.,43*,.
CCO/C=C1\C(=O)N(c2ccccc2)C(=O)c2ccccc21,5,6,7,2,.
Oc1cccc2ccc(/C=C/c3ccccc3Br)nc12,90*,92*,4,-4,8
O=C(O)c1ccccc1NS(=O)(=O)c1cccc(NS(=O)(=O)c2cc(Br)ccc2Br)c1,2,17,3,-6,12
CC1CCN(c2ccc(C=NNc3nncn3N)cc2[N+](=O)[O-])CC1,-2,-8,-6,21,.
Oc1ccc(Cl)cc1N=Nc1ccccc1,9,9,6,58,8
CN(C)c1ccc(NC(=S)NC23CC4CC(CC(C4)C2)C3)cc1,-3,-10,19,45*,2
C=C(C)COc1ccc(-c2onc(C)c2-c2ccccc2OC)c(O)c1,.,.,.,-2,.
O=[N+]([O-])c1cc(-c2ccccc2)cc([N+](=O)[O-])c1O,70,67,16,-5,6
Nc1nnc(-c2ccc([N+](=O)[O-])o2)s1,98*,92*,6,-7,16
Cc1ccccc1-n1c(SCC(=O)Nc2ccc3c(c2)OCO3)nnc1-c1ccccn1,10,8,11,42*,11
SMILES,RN4220 kill,Sa ugtP lethal,Mtb hypoxia rep,SSB-PriA inh,CCHF vOTU inh
O=C(NC(CO)Cc1ccc([N+](=O)[O-])cc1)C(Cl)Cl (centres undefined),94*,99*,.,-8,.
Cc1cc(F)ccc1-n1c(=O)c2sccc2n(Cc2ccccc2C#N)c1=O,.,.,.,-16,.
O=C(Nc1cccnc1)c1cccn(Cc2ccccc2Cl)c1=O,.,.,.,-9,.
CCCCCCCSc1cc(OC)c(CCN(C)C)cc1OC,0,-21,.,49*,6
COc1ccccc1NC(=O)NCC(c1ccc2c(c1)CCN2C)N1CCN(C)CC1 (centres undefined),.,.,.,1,.
CC1(C)S[C@@H]2[C@H](NC(=O)C(NC(=O)N3CCNC3=O)c3ccccc3)C(=O)N2[C@H]1C(=O)O (some centres undefined),100*,100*,3,-5,-7
S=C(NN=C(c1ccccc1)c1ccccn1)N(Cc1ccccn1)Cc1ccccn1,.,.,.,74*,22
O=C(Nc1nnc(-c2ccc3c(c2)OCCO3)o1)c1cccc(Cl)c1,.,.,.,-6,.
COc1ccc(NC(=O)Cn2cnc3c(-c4ccccc4)csc3c2=O)cc1Cl,.,.,.,-2,.
CC[C@@H](C)[C@@H]1CN([C@@H](CN2CCC[C@H]2CN2C(N)=NC[C@H]2C(C)C)C(C)C)C(=N)N1CCc1ccc(Cl)c(Cl)c1,101*,101*,.,0,.
CCCN1CCCc2cc(CCNS(=O)(=O)c3cc(CC)ccc3OC)ccc21,.,.,.,66*,.
CC1(C)C(C=C(Cl)Cl)C1C(=O)Nc1ccc([N+](=O)[O-])cc1 (centres undefined),87*,94*,5,-9,3
O=C(NCCn1ccnc1-c1ncccn1)C1c2ccccc2Oc2ccccc21,.,.,.,53*,.
COc1ccc2c(c1)OCC1C2N2C(=O)CN(C)C(=O)[C@@]2(C)C1c1ccccc1 (some centres undefined),4,2,7,.,.
O=C(Cc1c[nH]c2ccccc12)Nc1cnc(N2CCOCC2)nc1,.,.,.,-11,.
COc1ccc2c(c1)C(C)=CC(C)(C)N2S(=O)(=O)c1ccc(NC(C)=O)cc1,.,.,.,-10,0
N#Cc1c(N=Cc2cccs2)sc2c1CCCC2,.,.,.,38*,.
O=c1[nH]c(=S)[nH]c2c1cnn2CCO,.,.,.,-8,.
Nc1ccc(Nc2ccccc2)c(Cl)c1,3,-2,10,52*,-12
Cc1ccc(NC(=S)Nc2ccc(Cl)c(Cl)c2)c(OC(F)F)c1,100*,100*,7,3,-9
CCCc1c(C(=O)NN=C(C)CCc2ccc(OC)cc2)nnn1-c1nonc1N,2,3,6,5,.
CC1CC(C)CN(c2oc(Cc3ccccc3)nc2C#N)C1 (centres undefined),9,-4,1,55*,14
COc1ccc(NC(=O)Cc2csc(NC(=O)Nc3cccc(Cl)c3)n2)cc1Cl,.,.,.,-16,.
O=C(O)Cc1csc(Nc2ccc(OC(F)(F)F)cc2)n1,.,.,.,14,.
NC1=NCC(CC2CCCCC2)N1CCc1cc(C(F)(F)F)cc(C(F)(F)F)c1 (centres undefined),101*,101*,8,.,.
SMILES,RN4220 kill,Sa ugtP lethal,Mtb hypoxia rep,SSB-PriA inh,CCHF vOTU inh
Nn1c(Cc2cccc3ccccc23)nnc1SCC(=O)NCC1CCCO1 (centres undefined),-1,0,0,52*,-2
Cc1cc(CN2CCOCC2)c(O)c(C2(C)CCCCC2)c1,7,99*,.,-14,2
COc1cc(OC)c(OC)cc1CCC(C)NCCC(c1ccccc1)c1ccccc1 (centres undefined),.,.,.,42*,2
CC(C)CN1CN2Cc3cc(F)ccc3C2CS1(=O)=O (centres undefined),.,.,.,.,-2
C[C@](O)(CN)c1cccs1,.,.,.,-4,.
FC(F)(F)c1cnc(C(c2ccccn2)c2ncn[nH]2)c(Cl)c1 (centres undefined),3,1,0,77*,-3
O=[N+]([O-])c1cc(/C=N/N2CCCCC2)ccc1Cl,.,.,.,.,-1
O=[N+]([O-])c1ccc(N2CCCCC2)cc1N1CCOCC1,4,4,12,27,14
CCCN1CCCc2cc(CCNC(=O)OC)ccc21,.,.,.,64*,.
CC(=NNC(=O)c1cc(-c2ccco2)nc2ccccc12)c1cccnc1,4,17,0,-20,.
Cc1cc(-c2nnc(NC(=O)CCSc3ccc(Cl)cc3)o2)nn1C,.,.,.,8,.
